We go through 15 compounds from PubChem BioAssay (EPA / NIEHS).

Where “and” joins values, the source holds several entries; their conditions need not be identical. Identical values can stand only once. Results filed as inconclusive are left out. A structure can be active in one record and inactive in another. Calls of active or inactive are those of the source. Rule for the calls: active = hit-call score of the fitted dose curve at least 0.9, where 1 is the maximum; inconclusive = response in the unintended direction; inactive = score below 0.9.

Experiment [1] is described as follows: TOX21_p53_BLA_p2_viability: Viability Assessment in the Tox21 HCT-116 p53 Agonism Beta-lactamase Assay, Phase 2 (AID 2283591).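 Note: compound exposure lasted 16 h at 37 °C; actives lower the ATP signal meaning cytotoxicity.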 The essentials: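 HCT-116 p53-bla cells (4000/well) rested 5 h at 37C, then received compounds in DMSO (217-fold dilution) for 16 h at 37C, 5% CO2. After the CCF4 read, CellTiter-Glo was added; ATP luminescence was read after 30 min at room temperature.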

Experiment [2] concerns the target Cellular tumor antigen p53 (Homo sapiens) (UniProt P04637). As to the kind of experiment: TOX21_p53_BLA_p2_ratio: Tox21 HCT-116 p53 Agonism Beta-lactamase Assay, Ratio, Phase 2 (AID 2283592). In a few lines: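 In this cell-based reporter format, HCT116 cells were dosed with chemicals delivered from DMSO by 217-fold dilution and incubated 16 h at 37C. Emission at 460 and 530 nm after 2 h CCF4-AM loading provided the ratio, fitted upward versus DMSO.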

Experiment [3] is described as follows: TOX21_p53_BLA_p3_viability: Viability Assessment in the Tox21 HCT-116 p53 Agonism Beta-lactamase Assay, Phase 3 (AID 2283593).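 Note: cells exposed to compound for 16 h before reading.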 In a few lines: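 HCT-116 cells (4000/well) rested 5 h at 37C, then got DMSO compounds by pin tool (217-fold dilution) for 16 h at 37C, 5% CO2. After the bla read, CellTiter-Glo was added and luminescence read at 30 min, room temperature.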

Experiment [4] has as its target Cellular tumor antigen p53 (Homo sapiens) (UniProt P04637). As to the kind of experiment: TOX21_p53_BLA_p3_ratio: Tox21 HCT-116 p53 Agonism Beta-lactamase Assay, Ratio, Phase 3 (AID 2283596). In a few lines:
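HCT116 p53-bla cells (4000/well) given compound in DMSO (217-fold dilution) after 5 h, incubated 16 h at 37C. CCF4-AM substrate 2 h at room temperature; 460/530 nm emission ratio, gain fitted against DMSO.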

A short description of experiment [5]: TOX21_p53_BLA_p4_viability: Viability Assessment in the Tox21 HCT-116 p53 Agonism Beta-lactamase Assay, Phase 4 (AID 2283597).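 Note: hits lower the luminescence signal meaning cytotoxicity.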 The essentials: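 We seeded HCT116 p53 reporter cells at 4000/well and waited 5 h. We then added compounds in DMSO at a 217-fold dilution and incubated for 16 h. Viability was read as CellTiter-Glo luminescence after 30 min at RT.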

For experiment [6], the target named is Cellular tumor antigen p53 (Homo sapiens) (UniProt P04637). Put plainly: TOX21_p53_BLA_p5_ratio: Tox21 HCT-116 p53 Agonism Beta-lactamase Assay, Ratio, Phase 5 (AID 2283599). The essentials:
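HCT-116 cells carrying a p53-inducible beta-lactamase reporter were seeded at 4000 cells/well and dosed after 5 h with compound in DMSO (217-fold dilution). After 16 h at 37C, CCF4-AM substrate was added for 2 h, and the 460/530 nm emission ratio was scored as gain-of-signal versus DMSO.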

The nature of experiment [7]: TOX21_p53_BLA_p5_viability: Viability Assessment in the Tox21 HCT-116 p53 Agonism Beta-lactamase Assay, Phase 5 (AID 2283600). In a few lines: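 Compounds, pinned from DMSO at 217-fold dilution, were left on the cells for 16 h. The viability endpoint was ATP content measured by CellTiter-Glo luminescence, where falling signal reflects cytotoxicity.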
In experiment [8] the target is Cellular tumor antigen p53 (Homo sapiens) (UniProt P04637). As to the kind of experiment: TOX21_p53_BLA_p4_ratio: Tox21 HCT-116 p53 Agonism Beta-lactamase Assay, Ratio, Phase 4 (AID 2283601). The essentials: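 HCT116 cells carrying an inducible beta-lactamase reporter were plated at 4000 cells/well, rested 5 h, then exposed to compounds in DMSO (217-fold dilution) for 16 h at 37C. CCF4-AM substrate was loaded 2 h at room temperature; 460/530 nm emission ratio scored gain-of-signal versus DMSO.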
Cellular tumor antigen p53 (Homo sapiens), sequence (P04637 whole entry, looked up): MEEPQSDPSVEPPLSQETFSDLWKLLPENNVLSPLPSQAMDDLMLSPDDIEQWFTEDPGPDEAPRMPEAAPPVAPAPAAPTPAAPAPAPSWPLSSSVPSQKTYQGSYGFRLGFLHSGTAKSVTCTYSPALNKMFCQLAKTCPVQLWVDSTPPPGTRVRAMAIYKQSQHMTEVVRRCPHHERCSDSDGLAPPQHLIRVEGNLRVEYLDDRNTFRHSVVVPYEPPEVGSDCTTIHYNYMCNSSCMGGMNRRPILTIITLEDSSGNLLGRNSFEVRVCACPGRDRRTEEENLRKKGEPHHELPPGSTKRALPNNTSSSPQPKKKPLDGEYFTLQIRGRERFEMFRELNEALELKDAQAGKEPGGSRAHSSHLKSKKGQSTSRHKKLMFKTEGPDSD

What is called AC50 is the midpoint of the concentration-response curve, whichever way the signal moves. For `NNCCc1ccccc1`, the outcome in experiment [1], in experiment [2], in experiment [3], in experiment [4], in experiment [5] and in experiment [6] was inactive. The outcome in experiment [7] and in experiment [8] was inactive. For the same compound, the AC50 in experiment [5] was 74.1 µM (active).

Regarding `C[C@@H](O)[C@H]1C(=O)N2C(C(=O)O)=C(SCCN=CN)C[C@H]12`, the compound was classed as inactive in experiment [1], in experiment [2], in experiment [3], in experiment [4], in experiment [5] and in experiment [6].

Regarding `CCOc1cccc(N)c1`, the compound was classed as inactive in experiment [1], in experiment [2] and in experiment [3].

Take `O=C(O)c1ccc(S(=O)(=O)N(Cl)Cl)cc1`: the call in experiment [1], in experiment [2], in experiment [3], in experiment [4], in experiment [5] and in experiment [6] was inactive. The result in experiment [7] and in experiment [8] was inactive. Moreover, the concentration at half-maximal activity (AC50) in experiment [2] was 64.5 µM (active).

In the case of `NC(=O)NNc1ccccc1`, the result in experiment [1], in experiment [2], in experiment [3], in experiment [4], in experiment [5] and in experiment [6] was inactive. Also, the call in experiment [7] and in experiment [8] was inactive. In addition, the AC50 in experiment [4] is 0.125 nM (active); in experiment [8] it was 6.08e-05 µM (active).

As to `O=S(=O)(O)c1ccc2nc(-c3ccccc3)[nH]c2c1`, the AC50 in experiment [1] is 30.2 µM (active) and 19.9 µM (active); in experiment [3] it was 15.6 µM (active); in experiment [5], 33.8 µM (active) and 23 µM (active); in experiment [7], 24.8 µM (active). For the same compound, the result in experiment [2], in experiment [3], in experiment [4], in experiment [7] and in experiment [8] was inactive.

Consider `Cc1c(C)c2c(c(C)c1OC(=O)CCC(=O)O)CC[C@@](C)(CCC[C@H](C)CCC[C@H](C)CCCC(C)C)O2`, for which the call in experiment [1], in experiment [2], in experiment [4], in experiment [5], in experiment [6] and in experiment [7] was inactive. Moreover, in experiment [8], the result was inactive. For the same compound, the half-maximal activity concentration (AC50) in experiment [3] is 46.5 µM (active) and 41.2 µM (active); in experiment [4], 67700 nM (active).

Regarding `Oc1cccc(-c2c3nc(c(-c4cccc(O)c4)c4ccc([nH]4)c(-c4cccc(O)c4)c4nc(c(-c5cccc(O)c5)c5ccc2[nH]5)CC4)C=C3)c1`, the AC50 was 20.2 µM (active) and 17.5 µM (active) in experiment [1]; 26.1 µM (active) and 33.8 µM (active) in experiment [2]; 35.7 µM (active) in experiment [3]; 37400 nM (active) in experiment [4]; 17 µM (active) and 33.2 µM (active) in experiment [5]; 37.1 µM (active) and 38.3 µM (active) in experiment [6]. The AC50 was 42.9 µM (active) in experiment [7]; 24.5 µM (active) and 36.4 µM (active) in experiment [8]. In addition, the result in experiment [3], in experiment [4] and in experiment [7] was inactive.

Take `Oc1cccc(O)c1O`: the call in experiment [1], in experiment [2], in experiment [3], in experiment [4], in experiment [5] and in experiment [6] was inactive. For the same compound, the result in experiment [7] and in experiment [8] was inactive. For the same compound, in experiment [2], the AC50 is 75.6 µM (active).

For the compound `COC(=O)[C@H]1[C@H]2C[C@@H]3c4[nH]c5ccccc5c4CCN3C[C@H]2C[C@@H](OC(=O)c2cc(OC)c(OC)c(OC)c2)[C@@H]1OC`, the result in experiment [1], in experiment [2], in experiment [3], in experiment [4], in experiment [5] and in experiment [6] was inactive. In addition, the outcome in experiment [7] and in experiment [8] was inactive. The AC50 in experiment [5] is 6.8 µM (active); in experiment [8], 15.7 µM (active).

Consider `CCOC(=O)c1c(C)n(C)c2ccc(O)cc12`, for which the outcome in experiment [1], in experiment [2], in experiment [3], in experiment [4], in experiment [5] and in experiment [6] was inactive.

In the case of `CCOC(=O)c1ccc(OCCN2C[C@H](O)[C@@H](O)[C@H](O)[C@H]2CO)cc1`, the compound was called inactive in experiment [1], in experiment [2] and in experiment [3].

Turning to `CC1=CC[C@H](CC=O)C1(C)C`, the outcome in experiment [1], in experiment [2], in experiment [3], in experiment [4], in experiment [5] and in experiment [6] was inactive.

With `O=C(CCCCCCC(=O)Nc1ccccc1)NO`, the outcome in experiment [1], in experiment [3], in experiment [4] and in experiment [7] was inactive. Further, the AC50 in experiment [2] was 420 nM (active) and 686 nM (active); in experiment [4], 874 nM (active); in experiment [5], 4.47 µM (active) and 7.11 µM (active); in experiment [6], 1.08 µM (active) and 842 nM (active); in experiment [8], 904 nM (active) and 534 nM (active).

As to `C=C(CC)C(=O)c1ccc(OCC(=O)O)c(Cl)c1Cl`, the result in experiment [1], in experiment [3], in experiment [5], in experiment [6], in experiment [7] and in experiment [8] was inactive. Besides, the AC50 in experiment [2] is 13.8 µM (active) and 6.46 µM (active); in experiment [4], 50.8 µM (active) and 38.9 µM (active); in experiment [5] it was 45.8 µM (active); in experiment [6] it was 24.7 µM (active); in experiment [8] it was 25.2 µM (active).
